# From the supplement of paper PMC10037445
# Where “and” joins values, the source holds several entries; their conditions need not be identical. Identical values can stand only once. Over roughly 2,900 compounds, “NF-kB SEAP reporter activity, fold change vs agonist alone” has its median near 0.99; the highest 2% begin near 2.6. This is one part of a sample in which the highest values are shown more often than they occur.
# Columns and labels:
# RAW-Dual [1] = assay: NF-kB SEAP reporter activity, fold change vs agonist alone; cytotoxicity flag (confluency mask): cytotoxic (confluency <70% of control); higher = enhanced NF-kB activity
# How it was run: (§1)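 Cytotoxic wells were those whose IncuCyte confluency was below 70% of agonist controls in both mask sets. The cells were RAW-Dual macrophages at 50,000 cells/well in DMEM on 384-well plates, dosed with 50 nL of library stock by pin tool, stimulated with a PRR agonist 1 h later, and kept at 37 °C, 5% CO2 for 20 hours. IRF and NF-κB reporter activity, as fold change over agonist-alone wells, came from supernatant read by QuantiLuc luminescence and QuantiBlue absorbance, respectively.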
# RAW-Dual [2] = assay: NF-kB SEAP reporter activity, fold change vs agonist alone; higher = enhanced NF-kB activity; settings: library stock concentration (final ~1000-fold dilution): 10 mM
# How it was run: as §1
# RAW-Dual [3] = assay: NF-kB SEAP reporter activity, fold change vs agonist alone; cytotoxicity flag (confluency mask): not cytotoxic; higher = enhanced NF-kB activity
# How it was run: as §1
# [4] = agonist: ODN 1826 (TLR9) 0.5 ug/mL
# [5] = agonist: Pam2CSK4 (TLR2/6) 0.1 ug/mL
# [6] = agonist: Pam3CSK4 (TLR2/1) 0.1 ug/mL
# [7] = cytotoxicity flag (confluency mask): not cytotoxic, agonist: Imiquimod (TLR7) […]
# [8] = cytotoxicity flag (confluency mask): not cytotoxic, agonist: MPLA (TLR4) […]
smiles,measurement,setting,value
O=C(c1ccc(Nc2nccc(-c3cc4ccccc4s3)n2)cc1)N1CCC(N2CCCC2)CC1 (library stock concentration (final ~1000-fold dilution): 10 mM),NF-kB SEAP reporter activity,RAW-Dual [1]; agonist: LPS (TLR4) 0.1 ug/mL,0.302 and 0.283
same,NF-kB SEAP reporter activity,RAW-Dual [1]; [4],0.179 and 0.19
same,NF-kB SEAP reporter activity,RAW-Dual [1]; [5],0.0736 and 0.0841
same,NF-kB SEAP reporter activity,RAW-Dual [1]; [6],0.128 and 0.186
CCOc1cc(C(=O)N2CCC(N3CCN(C)CC3)CC2)ccc1Nc1ncc2c(n1)N(C1CCCC1)c1ccccc1C(=O)N2C (library stock concentration (final ~1000-fold dilution): 10 mM),NF-kB SEAP reporter activity,RAW-Dual [1]; agonist: LPS (TLR4) 0.1 ug/mL,5.49
same,NF-kB SEAP reporter activity,RAW-Dual [1]; [4],1.31
same,NF-kB SEAP reporter activity,RAW-Dual [1]; [5],1.36
same,NF-kB SEAP reporter activity,RAW-Dual [1]; [6],3.42
CC1OC(=O)C(C)C1CC(O)C(C)(O)C1CCC2(O)C3=CC(=O)C4CC(O)C(O)CC4(C)C3CCC12C (centres undefined),NF-kB SEAP reporter activity,RAW-Dual [2]; [7],1.02
same,NF-kB SEAP reporter activity,RAW-Dual [2]; [8],1.05
CC1OC(=O)C(C)C1CC(O)C(C)(O)C1CCC2(O)C3=CC(=O)C4CC(O)C(O)CC4(C)C3CCC12C (centres undefined) (library stock concentration (final ~1000-fold dilution): 10 mM),NF-kB SEAP reporter activity,RAW-Dual [3]; agonist: LPS (TLR4) 0.1 ug/mL,1.18
same,NF-kB SEAP reporter activity,RAW-Dual [3]; [4],1.02
same,NF-kB SEAP reporter activity,RAW-Dual [3]; [5],1.16
same,NF-kB SEAP reporter activity,RAW-Dual [3]; [6],1.23
CCOc1cc(N)c([N+](=O)[O-])cc1C(=O)NC1CCN(CC2CC=CCC2)CC1.O=C(O)C(O)C(O)C(=O)O (centres undefined),NF-kB SEAP reporter activity,RAW-Dual [2]; [7],1.28
same,NF-kB SEAP reporter activity,RAW-Dual [2]; [8],1.03
CCOc1cc(N)c([N+](=O)[O-])cc1C(=O)NC1CCN(CC2CC=CCC2)CC1.O=C(O)C(O)C(O)C(=O)O (centres undefined) (library stock concentration (final ~1000-fold dilution): 10 mM),NF-kB SEAP reporter activity,RAW-Dual [3]; agonist: LPS (TLR4) 0.1 ug/mL,1.38
same,NF-kB SEAP reporter activity,RAW-Dual [3]; [4],0.18
same,NF-kB SEAP reporter activity,RAW-Dual [3]; [5],0.898
same,NF-kB SEAP reporter activity,RAW-Dual [3]; [6],0.739
CCC(Nc1ncnc2[nH]cnc12)c1oc2ccccc2c(=O)c1-c1cccc(F)c1 (centres undefined),NF-kB SEAP reporter activity,RAW-Dual [2]; [7],0.582
same,NF-kB SEAP reporter activity,RAW-Dual [2]; [8],0.924
CCC(Nc1ncnc2[nH]cnc12)c1oc2ccccc2c(=O)c1-c1cccc(F)c1 (centres undefined) (library stock concentration (final ~1000-fold dilution): 10 mM),NF-kB SEAP reporter activity,RAW-Dual [3]; agonist: LPS (TLR4) 0.1 ug/mL,0.907
same,NF-kB SEAP reporter activity,RAW-Dual [3]; [4],0.718
same,NF-kB SEAP reporter activity,RAW-Dual [3]; [5],0.443
same,NF-kB SEAP reporter activity,RAW-Dual [3]; [6],0.61
O=C(Oc1cccc(F)c1OC(=O)c1cccc(O)c1)c1cccc(O)c1,NF-kB SEAP reporter activity,"RAW-Dual [2]; cytotoxicity flag (confluency mask): cytotoxic (confluency <70% of control), agonist: Imiquimod (TLR7) […]",0.964
same,NF-kB SEAP reporter activity,"RAW-Dual [2]; cytotoxicity flag (confluency mask): cytotoxic (confluency <70% of control), agonist: MPLA (TLR4) […]",1.24
O=C(Oc1cccc(F)c1OC(=O)c1cccc(O)c1)c1cccc(O)c1 (library stock concentration (final ~1000-fold dilution): 10 mM),NF-kB SEAP reporter activity,RAW-Dual [1]; agonist: LPS (TLR4) 0.1 ug/mL,1.21
same,NF-kB SEAP reporter activity,RAW-Dual [1]; [4],0.597
same,NF-kB SEAP reporter activity,RAW-Dual [1]; [5],0.639
same,NF-kB SEAP reporter activity,RAW-Dual [1]; [6],0.541
CC(C)C(NC(=O)c1ccc2ccccc2n1)C(=O)NC(CC(=O)O)C(=O)COc1c(F)cccc1F (centres undefined) (library stock concentration (final ~1000-fold dilution): 10 mM),NF-kB SEAP reporter activity,RAW-Dual [3]; agonist: LPS (TLR4) 0.1 ug/mL,1.05
same,NF-kB SEAP reporter activity,RAW-Dual [3]; [4],1.05
same,NF-kB SEAP reporter activity,RAW-Dual [3]; [5],1.03
same,NF-kB SEAP reporter activity,RAW-Dual [3]; [6],1.26
CC(C)C(NC(=O)c1ccc2ccccc2n1)C(=O)NC(CC(=O)O)C(=O)COc1c(F)cccc1F (centres undefined),NF-kB SEAP reporter activity,RAW-Dual [2]; [7],1.01
same,NF-kB SEAP reporter activity,RAW-Dual [2]; [8],1.14
CC12CCC3C(CCC4C(C)(C(=O)O)CCCC34C)(CC1=O)C2 (centres undefined) (library stock concentration (final ~1000-fold dilution): 10 mM),NF-kB SEAP reporter activity,RAW-Dual [3]; agonist: LPS (TLR4) 0.1 ug/mL,1.41
same,NF-kB SEAP reporter activity,RAW-Dual [3]; [4],1.11
same,NF-kB SEAP reporter activity,RAW-Dual [3]; [5],1.13
same,NF-kB SEAP reporter activity,RAW-Dual [3]; [6],1.02
CC12CCC3C(CCC4C(C)(C(=O)O)CCCC34C)(CC1=O)C2 (centres undefined),NF-kB SEAP reporter activity,RAW-Dual [2]; [7],0.95
same,NF-kB SEAP reporter activity,RAW-Dual [2]; [8],1.14
O=C1OC(=O)C2C3CCC(O3)C12 (centres undefined),NF-kB SEAP reporter activity,RAW-Dual [2]; [7],1.93
same,NF-kB SEAP reporter activity,RAW-Dual [2]; [8],2.03
O=C1OC(=O)C2C3CCC(O3)C12 (centres undefined) (library stock concentration (final ~1000-fold dilution): 10 mM),NF-kB SEAP reporter activity,RAW-Dual [3]; agonist: LPS (TLR4) 0.1 ug/mL,3.23
same,NF-kB SEAP reporter activity,RAW-Dual [3]; [4],2
same,NF-kB SEAP reporter activity,RAW-Dual [3]; [5],1.84
same,NF-kB SEAP reporter activity,RAW-Dual [3]; [6],1.76
CS(=O)(=O)O.Cc1c(O)cccc1C(=O)NC(CSc1ccccc1)C(O)CN1CC2CCCCC2CC1C(=O)NC(C)(C)C (centres undefined) (library stock concentration (final ~1000-fold dilution): 10 mM),NF-kB SEAP reporter activity,RAW-Dual [3]; agonist: LPS (TLR4) 0.1 ug/mL,4.08
same,NF-kB SEAP reporter activity,RAW-Dual [3]; [4],1.02
same,NF-kB SEAP reporter activity,RAW-Dual [3]; [5],0.418
same,NF-kB SEAP reporter activity,RAW-Dual [3]; [6],0.656
CC(C)(C)NC(=O)C1CN(Cc2cccnc2)CCN1CC(O)CC(Cc1ccccc1)C(=O)NC1c2ccccc2CC1O.O=S(=O)(O)O (centres undefined),NF-kB SEAP reporter activity,RAW-Dual [2]; [7],1.07
same,NF-kB SEAP reporter activity,RAW-Dual [2]; [8],1.21
CS(=O)(=O)O.Cc1c(O)cccc1C(=O)NC(CSc1ccccc1)C(O)CN1CC2CCCCC2CC1C(=O)NC(C)(C)C (centres undefined),NF-kB SEAP reporter activity,RAW-Dual [2]; [7],2.13
same,NF-kB SEAP reporter activity,RAW-Dual [2]; [8],2.22
CC(C)(C)NC(=O)C1CN(Cc2cccnc2)CCN1CC(O)CC(Cc1ccccc1)C(=O)NC1c2ccccc2CC1O.O=S(=O)(O)O (centres undefined) (library stock concentration (final ~1000-fold dilution): 10 mM),NF-kB SEAP reporter activity,RAW-Dual [3]; agonist: LPS (TLR4) 0.1 ug/mL,1.3
same,NF-kB SEAP reporter activity,RAW-Dual [3]; [4],1.15
same,NF-kB SEAP reporter activity,RAW-Dual [3]; [5],1.2
same,NF-kB SEAP reporter activity,RAW-Dual [3]; [6],1.34
C=C(C)C(=O)Nc1cccc(-c2ncnc3[nH]cc(C(=O)OCC)c23)c1,NF-kB SEAP reporter activity,RAW-Dual [2]; [7],1.01
same,NF-kB SEAP reporter activity,RAW-Dual [2]; [8],1.18
C=C(C)C(=O)Nc1cccc(-c2ncnc3[nH]cc(C(=O)OCC)c23)c1 (library stock concentration (final ~1000-fold dilution): 10 mM),NF-kB SEAP reporter activity,RAW-Dual [3]; agonist: LPS (TLR4) 0.1 ug/mL,1.36
same,NF-kB SEAP reporter activity,RAW-Dual [3]; [4],1.14
same,NF-kB SEAP reporter activity,RAW-Dual [3]; [5],1.44
same,NF-kB SEAP reporter activity,RAW-Dual [3]; [6],1.27
C=C1C(=O)OC2/C=C(\C)CC/C=C(\C)CCC12 (centres undefined) (library stock concentration (final ~1000-fold dilution): 10 mM),NF-kB SEAP reporter activity,RAW-Dual [3]; agonist: LPS (TLR4) 0.1 ug/mL,0.231
same,NF-kB SEAP reporter activity,RAW-Dual [3]; [4],0.213
same,NF-kB SEAP reporter activity,RAW-Dual [3]; [5],0.153
same,NF-kB SEAP reporter activity,RAW-Dual [3]; [6],0.197
C=C1C(=O)OC2/C=C(\C)CC/C=C(\C)CCC12 (centres undefined),NF-kB SEAP reporter activity,RAW-Dual [2]; [7],0.262
same,NF-kB SEAP reporter activity,RAW-Dual [2]; [8],0.198
